Measurements published in PubChem BioAssay (NCATS).
Records with an inconclusive call do not appear. A call without a number means that no potency is given here. The source made the active and inactive calls. Calls follow the shape of the dose curve; as a rule, active = well fitted cell-killing curve with a large enough effect; inconclusive = small, poorly fitted or top-dose-only effect, or effect the other way; inactive = no such curve, though single readings can be large or run the other way.

Assay: Quantitative High-Throughput drug screen in 47 multiple myeloma cell lines against the NCATS MIPE library collection: KMS11_JCRBsus cell viability assay (AID 1919873); also: nearly all actives have a fitted effect of over 50% in size
Details: KMS11 myeloma viability, CellTiter-Glo ATP luminescence, 48 h; series mostly up to 45.8 µM
Summary of the method: (§1)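 ATP-based luminescence (CellTiter-Glo, 5 min RT incubation) quantified surviving cells following two days' treatment with MIPE 4.0 agents at 37 °C, 5% CO2.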
Potency is read from the fitted curve at half-maximal effect.

Compound | Potency
COc1cc2c(cc1OC)CN(CCc1ccc(NC(=O)c3cccc4c(=O)c5cccc(OC)c5[nH]c34)cc1)CC2 | inactive
Oc1ccc(C2CNCCc3c2cc(O)c(O)c3Cl)cc1 (stereo not given) | inactive
NCCc1ccc(O)c(O)c1 | 9.35 µM (active)
COc1cc2nccc(Oc3ccc(NC(=O)NC4CC4)c(Cl)c3)c2cc1C(N)=O | 20.9 µM (active)
COc1cc(Oc2ccnc3cc(OC)c(OC)cc23)ccc1NC(=O)NC(C)c1nccs1 (stereo not given) | 18.7 µM (active)
CCOc1cc(C=C2C(=O)N(c3ccccc3)N=C2C)cc(Cl)c1OCC(=O)OC | inactive
CC1(C)Cc2c(-c3ccccc3)c(-c3ccc(Cl)cc3)c(CC(=O)O)n2C1 | 18.7 µM (active)
O=c1[nH]c(-c2ccc(C(F)(F)F)cc2)nc2c1CSCC2 | inactive
COc1ccccc1[C@H](c1cccc2ccccc12)[C@@](C)(C#N)C(=O)N1CCC(c2cccc(C(F)(F)F)c2)CC1 | 1.05 µM (active)
O=C(NOC[C@H](O)CO)c1ccc(F)c(F)c1Nc1ccc(I)cc1F | inactive
COc1ccc([C@@H]2CC(=O)c3c(O)cc(O[C@@H]4O[C@H](CO[C@@H]5O[C@@H](C)[C@H](O)[C@@H](O)[C@@H]5O)[C@@H](O)[C@H](O)[C@@H]4O)cc3O2)cc1O | inactive
NC(=O)c1ccc(-c2nc(-c3ccc4c(c3)OCCO4)c(-c3ccccn3)[nH]2)cc1 | inactive
CCOC(=O)C1=C[C@]2(CC)CCCN3CCc4c(n1c1ccccc41)[C@@H]32 | 8.33 µM (active)
CCOc1ccc(Cc2cc([C@@H]3O[C@H](CO)[C@@H](O)[C@H](O)[C@@H]3O)ccc2Cl)cc1 | inactive
CCc1cncnc1N1CCN(Cc2nc3ccc(C(F)(F)F)cc3[nH]2)CC1 | 11.8 µM (active)
CCn1cc(C(=O)O)c(=O)c2cc(F)c(N3CCNC(C)C3)c(F)c21 (stereo not given) | inactive
COc1ccc(C2=N[C@H](c3ccc(Cl)cc3)[C@H](c3ccc(Cl)cc3)N2C(=O)N2CCNC(=O)C2)c(OC(C)C)c1 | 16.6 µM (active)

Assay: Quantitative High-Throughput drug screen in 47 multiple myeloma cell lines against the NCATS MIPE library collection: KMS28BM_JCRB cell viability assay (AID 1919874); also: nearly all actives have a fitted effect of over 35% in size
Details: CellTiter-Glo ATP, 48 h; series mostly up to 45.8 µM
Summary of the method: as §1

Compound | Potency
O=C(C=Cc1ccc(/C=C/C(=O)Nc2ccc(C3=NCCN3)cc2)cc1)Nc1ccc(C2=NCCN2)cc1 | inactive
COc1cc2c(cc1OC)CN(CCc1ccc(NC(=O)c3cccc4c(=O)c5cccc(OC)c5[nH]c34)cc1)CC2 | inactive
Oc1ccc(C2CNCCc3c2cc(O)c(O)c3Cl)cc1 (stereo not given) | inactive
CNC[C@H](O)c1cccc(O)c1 | inactive
Cc1c(CN2CCN(C(=O)C(C)C)CC2)sc2c(N3CCOCC3)nc(-c3cnc(N)nc3)nc12 | 0.0372 µM (active)
NS(=O)(=O)c1cc2c(cc1Cl)NC=NS2(=O)=O | inactive
OC(CCN1CCCCC1)(c1ccccc1)C1CC2C=CC1C2 (stereo not given) | inactive
COc1ccc(CCN2CCN(CCCc3ccccc3)CC2)cc1OC | 2.09 µM (active)
NCCc1ccc(O)c(O)c1 | inactive
NC(=O)c1ccc(I)c([N+](=O)[O-])c1 | inactive
CC(=O)Oc1ccccc1C(=O)O | 9.35 µM (active)
Cc1ccc(-n2nc(C(C)(C)C)cc2NC(=O)Nc2ccc(OCCN3CCOCC3)c3ccccc23)cc1 | inactive
CCC(=O)N[C@H]1CC[C@H](C(=O)N(C)c2ccc(-c3nc4ccccc4o3)cc2)C1 | 14.8 µM (active)
COc1cc2nccc(Oc3ccc(NC(=O)NC4CC4)c(Cl)c3)c2cc1C(N)=O | 16.6 µM (active)
Cc1[nH]c(=O)c(C#N)cc1-c1ccncc1 | 11.8 µM (active)
CNC(=O)c1ccc(N2C(=S)N(c3ccc(C#N)c(C(F)(F)F)c3)C(=O)C2(C)C)cc1F | inactive
COc1cc(Oc2ccnc3cc(OC)c(OC)cc23)ccc1NC(=O)NC(C)c1nccs1 (stereo not given) | 9.35 µM (active)
C[C@]12CC[C@H](O)CC1=CC[C@@H]1[C@H]2CC[C@]2(C)C(c3cccnc3)=CC[C@H]12 | inactive
CCOc1cc(C=C2C(=O)N(c3ccccc3)N=C2C)cc(Cl)c1OCC(=O)OC | inactive
CC1(C)Cc2c(-c3ccccc3)c(-c3ccc(Cl)cc3)c(CC(=O)O)n2C1 | 16.6 µM (active)
O=c1[nH]c(-c2ccc(C(F)(F)F)cc2)nc2c1CSCC2 | inactive
COc1ccccc1[C@H](c1cccc2ccccc12)[C@@](C)(C#N)C(=O)N1CCC(c2cccc(C(F)(F)F)c2)CC1 | 4.18 µM (active)
O=C(NOC[C@H](O)CO)c1ccc(F)c(F)c1Nc1ccc(I)cc1F | inactive
